The supplement of paper PMC10849652
The full data set covers some 8,800 targets. This sample favours those with a hit. About 0.5% of all pairs of compound and target were hits. Values without a mark were called inactive.

Compound: C1COCCN1CCN2C3=CC=CC=C3N=C2NC(=O)C4=CC(=CC=C4)[N+](=O)[O-] [IRAK-1-4 Inhibitor I]
Assay: log2 fold change, soluble protein after heating vs DMSO (PISA); higher = thermal stabilisation; K562 lysate, 10 uM; active = over 0.2 and 3.5 SD of the protein, either way, in both replicates (recomputed)
Outline: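 Soluble protein was defined as the supernatant remaining after 21,000xg for 90 min, following pooling of heated aliquots and adjustment to 0.5% NP-40 at 4°C. Before that, crude K562 extract at 1 mg/mL protein in PBS pH 7.4 with 1 mM MgCl2 was treated with 10 μM compound for 30 min and heated for 3 min across 48°C-58°C. Quantification used TMTpro 16plex LC-MS/MS with channel sums equalised, and values are log-two fold changes in thermal stability relative to solvent controls from duplicates.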

Sequence of UniProt P39880 (P39880 whole entry, looked up): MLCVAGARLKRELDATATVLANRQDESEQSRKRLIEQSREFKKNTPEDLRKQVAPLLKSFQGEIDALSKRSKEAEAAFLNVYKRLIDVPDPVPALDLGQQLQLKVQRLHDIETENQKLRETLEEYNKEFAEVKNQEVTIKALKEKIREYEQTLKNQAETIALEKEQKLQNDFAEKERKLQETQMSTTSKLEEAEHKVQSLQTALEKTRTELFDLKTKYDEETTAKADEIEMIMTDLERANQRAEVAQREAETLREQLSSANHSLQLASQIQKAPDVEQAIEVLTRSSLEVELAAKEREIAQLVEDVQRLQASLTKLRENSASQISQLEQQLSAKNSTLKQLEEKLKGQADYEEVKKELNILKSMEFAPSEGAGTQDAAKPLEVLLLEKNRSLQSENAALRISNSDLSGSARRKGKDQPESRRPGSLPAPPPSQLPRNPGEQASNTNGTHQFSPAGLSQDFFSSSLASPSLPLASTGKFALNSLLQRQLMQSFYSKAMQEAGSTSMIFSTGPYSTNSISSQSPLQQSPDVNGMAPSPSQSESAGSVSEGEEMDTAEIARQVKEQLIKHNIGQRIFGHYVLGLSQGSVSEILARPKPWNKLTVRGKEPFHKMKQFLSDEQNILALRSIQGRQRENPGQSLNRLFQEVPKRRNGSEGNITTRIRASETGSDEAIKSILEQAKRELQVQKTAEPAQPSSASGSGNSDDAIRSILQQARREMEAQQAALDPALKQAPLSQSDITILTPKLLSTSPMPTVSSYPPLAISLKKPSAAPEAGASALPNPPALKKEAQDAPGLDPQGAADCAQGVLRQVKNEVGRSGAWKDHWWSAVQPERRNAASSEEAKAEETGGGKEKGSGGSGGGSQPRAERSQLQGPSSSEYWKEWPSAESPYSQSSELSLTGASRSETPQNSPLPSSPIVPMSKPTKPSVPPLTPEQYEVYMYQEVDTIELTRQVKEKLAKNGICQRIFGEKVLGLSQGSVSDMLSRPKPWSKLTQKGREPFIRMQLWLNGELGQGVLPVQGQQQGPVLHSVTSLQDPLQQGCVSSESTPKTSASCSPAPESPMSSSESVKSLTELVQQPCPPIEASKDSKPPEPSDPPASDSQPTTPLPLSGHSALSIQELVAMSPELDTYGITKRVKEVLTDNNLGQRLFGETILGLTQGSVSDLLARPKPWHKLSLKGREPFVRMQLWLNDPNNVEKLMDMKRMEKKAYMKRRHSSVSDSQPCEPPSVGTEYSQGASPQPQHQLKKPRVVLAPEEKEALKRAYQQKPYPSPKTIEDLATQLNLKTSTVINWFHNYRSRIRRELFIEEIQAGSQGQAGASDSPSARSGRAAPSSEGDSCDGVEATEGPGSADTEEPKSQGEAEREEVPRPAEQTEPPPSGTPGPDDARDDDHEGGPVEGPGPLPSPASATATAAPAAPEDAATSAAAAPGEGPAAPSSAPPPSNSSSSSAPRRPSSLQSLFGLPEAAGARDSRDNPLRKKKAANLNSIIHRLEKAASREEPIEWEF
Sequence of UniProt Q6UWP2 (Q6UWP2 whole entry, looked up): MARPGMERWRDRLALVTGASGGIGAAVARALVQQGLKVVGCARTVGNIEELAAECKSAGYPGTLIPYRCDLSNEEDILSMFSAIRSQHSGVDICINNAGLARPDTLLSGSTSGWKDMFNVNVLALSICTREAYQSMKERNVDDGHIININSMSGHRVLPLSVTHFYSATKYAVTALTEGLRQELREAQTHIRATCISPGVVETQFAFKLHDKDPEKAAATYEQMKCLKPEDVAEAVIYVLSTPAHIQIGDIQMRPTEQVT
Sequence of UniProt O76075 (O76075 whole entry, looked up): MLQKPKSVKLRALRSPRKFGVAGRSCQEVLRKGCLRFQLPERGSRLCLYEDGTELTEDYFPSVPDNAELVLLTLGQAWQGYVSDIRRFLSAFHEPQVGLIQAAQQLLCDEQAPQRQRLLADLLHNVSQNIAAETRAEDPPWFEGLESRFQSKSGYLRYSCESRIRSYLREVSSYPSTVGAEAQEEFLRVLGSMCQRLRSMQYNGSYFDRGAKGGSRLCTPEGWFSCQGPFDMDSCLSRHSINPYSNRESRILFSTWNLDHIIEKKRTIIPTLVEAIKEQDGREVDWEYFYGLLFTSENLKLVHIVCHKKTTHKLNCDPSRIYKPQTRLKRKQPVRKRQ
Sequence of UniProt A8TX70 (A8TX70 whole entry, looked up): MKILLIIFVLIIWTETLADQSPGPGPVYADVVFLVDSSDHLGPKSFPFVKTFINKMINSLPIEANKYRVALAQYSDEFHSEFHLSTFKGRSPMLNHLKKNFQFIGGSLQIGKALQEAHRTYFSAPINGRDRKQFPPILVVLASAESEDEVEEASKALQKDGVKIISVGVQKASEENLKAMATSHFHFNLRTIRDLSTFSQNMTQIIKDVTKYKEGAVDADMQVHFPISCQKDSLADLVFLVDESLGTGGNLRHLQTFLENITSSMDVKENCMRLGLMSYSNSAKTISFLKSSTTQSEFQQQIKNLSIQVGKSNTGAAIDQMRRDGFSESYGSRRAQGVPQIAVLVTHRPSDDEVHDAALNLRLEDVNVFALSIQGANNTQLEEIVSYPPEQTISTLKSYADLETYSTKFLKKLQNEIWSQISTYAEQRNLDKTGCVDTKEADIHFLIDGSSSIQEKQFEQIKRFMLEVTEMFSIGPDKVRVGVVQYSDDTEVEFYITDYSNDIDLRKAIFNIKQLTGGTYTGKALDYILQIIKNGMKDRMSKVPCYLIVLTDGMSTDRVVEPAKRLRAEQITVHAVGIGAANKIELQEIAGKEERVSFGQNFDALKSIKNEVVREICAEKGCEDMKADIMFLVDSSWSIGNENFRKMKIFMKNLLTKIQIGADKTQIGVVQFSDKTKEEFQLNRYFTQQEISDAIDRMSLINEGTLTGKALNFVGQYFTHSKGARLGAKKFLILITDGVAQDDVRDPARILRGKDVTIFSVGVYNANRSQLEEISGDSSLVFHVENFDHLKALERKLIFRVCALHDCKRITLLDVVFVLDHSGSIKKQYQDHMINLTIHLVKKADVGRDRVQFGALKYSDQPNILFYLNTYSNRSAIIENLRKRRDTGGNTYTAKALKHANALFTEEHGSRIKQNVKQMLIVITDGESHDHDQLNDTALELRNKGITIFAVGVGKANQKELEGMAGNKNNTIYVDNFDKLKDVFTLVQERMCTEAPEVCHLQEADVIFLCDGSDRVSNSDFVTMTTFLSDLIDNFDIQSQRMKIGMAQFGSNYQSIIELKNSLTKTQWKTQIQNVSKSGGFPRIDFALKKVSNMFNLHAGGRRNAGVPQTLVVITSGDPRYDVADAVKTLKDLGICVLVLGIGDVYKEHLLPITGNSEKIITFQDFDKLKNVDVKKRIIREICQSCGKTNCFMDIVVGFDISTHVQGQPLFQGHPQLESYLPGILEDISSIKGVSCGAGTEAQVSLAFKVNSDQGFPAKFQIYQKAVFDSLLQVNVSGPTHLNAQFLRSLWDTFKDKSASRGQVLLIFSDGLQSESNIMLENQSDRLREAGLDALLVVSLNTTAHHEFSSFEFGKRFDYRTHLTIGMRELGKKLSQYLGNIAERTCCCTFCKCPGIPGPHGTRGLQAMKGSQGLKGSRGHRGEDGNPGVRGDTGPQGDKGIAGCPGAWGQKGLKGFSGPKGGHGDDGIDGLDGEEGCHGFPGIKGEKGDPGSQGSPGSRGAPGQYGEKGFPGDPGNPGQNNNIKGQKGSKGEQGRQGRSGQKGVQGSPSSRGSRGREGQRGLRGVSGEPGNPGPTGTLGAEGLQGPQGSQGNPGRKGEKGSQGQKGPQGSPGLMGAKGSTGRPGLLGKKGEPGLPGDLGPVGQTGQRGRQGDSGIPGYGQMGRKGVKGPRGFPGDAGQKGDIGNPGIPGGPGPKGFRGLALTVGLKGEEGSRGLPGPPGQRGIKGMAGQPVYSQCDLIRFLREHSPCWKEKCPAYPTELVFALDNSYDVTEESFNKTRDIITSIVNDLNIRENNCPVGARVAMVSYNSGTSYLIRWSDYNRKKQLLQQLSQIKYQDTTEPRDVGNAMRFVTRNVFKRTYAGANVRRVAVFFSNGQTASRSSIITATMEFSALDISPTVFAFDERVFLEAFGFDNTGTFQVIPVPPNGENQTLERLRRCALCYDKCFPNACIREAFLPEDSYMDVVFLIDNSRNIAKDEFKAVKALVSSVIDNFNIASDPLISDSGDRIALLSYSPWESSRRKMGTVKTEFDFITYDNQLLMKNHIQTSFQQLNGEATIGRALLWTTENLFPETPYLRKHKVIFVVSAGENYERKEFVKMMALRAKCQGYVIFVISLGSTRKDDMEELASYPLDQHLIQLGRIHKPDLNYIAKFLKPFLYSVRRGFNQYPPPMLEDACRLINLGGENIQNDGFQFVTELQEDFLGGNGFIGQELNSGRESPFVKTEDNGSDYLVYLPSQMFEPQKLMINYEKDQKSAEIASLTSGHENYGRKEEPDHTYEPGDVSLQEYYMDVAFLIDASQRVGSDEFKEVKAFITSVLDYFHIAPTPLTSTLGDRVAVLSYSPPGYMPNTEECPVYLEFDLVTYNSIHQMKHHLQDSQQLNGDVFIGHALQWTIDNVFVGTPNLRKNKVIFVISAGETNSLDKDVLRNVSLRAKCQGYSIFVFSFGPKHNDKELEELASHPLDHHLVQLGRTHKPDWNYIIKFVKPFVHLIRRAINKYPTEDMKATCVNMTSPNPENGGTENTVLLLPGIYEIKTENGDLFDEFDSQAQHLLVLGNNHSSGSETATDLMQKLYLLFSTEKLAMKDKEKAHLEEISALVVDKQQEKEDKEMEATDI
Sequence of UniProt Q8WUH1 (Q8WUH1 whole entry, looked up): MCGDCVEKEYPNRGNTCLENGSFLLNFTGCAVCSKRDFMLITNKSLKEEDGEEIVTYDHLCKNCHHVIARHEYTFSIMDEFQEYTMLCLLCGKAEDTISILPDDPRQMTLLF
Sequence of UniProt P29373 (P29373 whole entry, looked up): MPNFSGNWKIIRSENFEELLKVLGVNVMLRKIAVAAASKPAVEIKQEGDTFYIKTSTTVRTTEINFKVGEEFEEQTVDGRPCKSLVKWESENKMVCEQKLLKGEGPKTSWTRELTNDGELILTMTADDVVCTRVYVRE
Sequence of UniProt P99999 (P99999 whole entry, looked up): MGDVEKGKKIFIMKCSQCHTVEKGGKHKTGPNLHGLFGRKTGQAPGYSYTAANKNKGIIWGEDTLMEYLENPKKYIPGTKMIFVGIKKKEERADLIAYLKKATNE

Row | Target | log2 fold change
1 | CIB1 (UniProt Q99828) | 0.026
2 | COL6A5 (UniProt A8TX70) | 0.046
3 | DFFB (UniProt O76075) | 0.008
4 | CSNK1G3 (UniProt Q9Y6M4) | 0.022
5 | DNM2 (UniProt P50570) | 0
6 | COPZ1 isoform 4 (UniProt P61923) | -0.015
7 | DPH5 isoform 5 (UniProt Q9H2P9) | 0.009
8 | COQ9 (UniProt O75208) | -0.011
9 | DLD (UniProt P09622) | 0.026
10 | CLP1 (UniProt Q92989) | -0.045
11 | DMAC2L (UniProt Q99766) | -0.005
12 | DOCK10 (UniProt Q96BY6) | -0.017
13 | CIAO2A (UniProt Q9H5X1) | 0.032
14 | DNAJC1 (UniProt Q96KC8) | 0.013
15 | DIAPH3 (UniProt Q9NSV4) | -0.041
16 | CNP (UniProt P09543) | -0.002
17 | CHURC1 isoform 2 (UniProt Q8WUH1) | -0.002

Row | Target | log2 fold change
18 | CYCS (UniProt P99999) | -0.005
19 | CSNK2B (UniProt P67870) | 0.021
20 | DOCK8 (UniProt Q8NF50) | 0.014
21 | CRABP2 (UniProt P29373) | -0.024
22 | DENND6A (UniProt Q8IWF6) | 0.025
23 | CHMP4A isoform 2 (UniProt Q9BY43) | -0.016
24 | CLCN3 (UniProt P51790) | 0.083
25 | DHRS11 (UniProt Q6UWP2) | -0.02
26 | COTL1 (UniProt Q14019) | -0.03
27 | CMBL (UniProt Q96DG6) | 0.025
28 | CPT1A (UniProt P50416) | -0.008
29 | DHRS1 (UniProt Q96LJ7) | -0.051
30 | COG7 (UniProt P83436) | -0.039
31 | CXorf38 (UniProt Q8TB03) | 0.026
32 | CNST (UniProt Q6PJW8) | 0.023
33 | CUX1 isoform 3 (UniProt P39880) | 0.014
34 | DHFR (UniProt P00374) | -0.055
